# D2 antagonist: HTS Assay for Allosteric Antagonists of the Human D2 Dopamine Receptor: Primary Screen for Antagonists. D(2) dopamine receptor (Homo sapiens), P14416. HEK293 TREx D2 cells, calcium flux, dopamine EC80. inhibition, % at 10 µM. hit rate 2% among 340,000; in the data active means inhibition above about 30%; inactive means below that, where a call was filed; further: 0% is about no effect
# Target sequence (P14416 whole entry, looked up): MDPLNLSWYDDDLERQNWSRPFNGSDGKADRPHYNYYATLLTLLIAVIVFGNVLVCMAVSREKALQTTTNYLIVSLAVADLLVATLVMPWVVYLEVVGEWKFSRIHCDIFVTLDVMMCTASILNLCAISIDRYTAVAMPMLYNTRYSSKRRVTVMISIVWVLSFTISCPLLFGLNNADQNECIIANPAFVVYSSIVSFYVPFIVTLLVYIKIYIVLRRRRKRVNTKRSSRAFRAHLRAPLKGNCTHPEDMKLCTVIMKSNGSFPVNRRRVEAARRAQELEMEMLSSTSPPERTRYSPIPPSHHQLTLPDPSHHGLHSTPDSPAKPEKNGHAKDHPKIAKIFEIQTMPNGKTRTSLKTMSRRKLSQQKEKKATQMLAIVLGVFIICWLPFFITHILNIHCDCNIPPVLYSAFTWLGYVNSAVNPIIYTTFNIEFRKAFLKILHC
#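 Calcium mobilization kinetics were recorded at 1 s intervals in tetracycline-induced HEK293 T-REx D2 cells, first for 180 s after compound addition and then 180 s after EC80 dopamine.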
# D2 ag-1: Beta-Arrestin HTS for Positive Allosteric Modulators of the Human D2 Dopamine Receptor: Agonists; D(2) dopamine receptor (Homo sapiens), P14416; DiscoveRx PathHunter D2 beta-arrestin, luminescence, 90 min; 100% = 57 uM dopamine signal; activation, % (concentration not given with the values); hit rate 0.084% among 360,000; AID 624465, 2012; in the data active means activation above about 40%; inconclusive means between about 15% and that limit
#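 DiscoveRx PathHunter D2 beta-arrestin cells (2,100/well) attached overnight, then compound-stimulated 90 min at 37 C in HBSS/10 mM HEPES/0.1% Tween-20 buffer; beta-galactosidase complementation read by luminescence after 1 h at ambient temperature. Dopamine 57 uM final (EC100) as control.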
# D2 PAM-1: Beta-Arrestin HTS for Positive Allosteric Modulators of the Human D2 Dopamine Receptor: Potentiators; D(2) dopamine receptor (Homo sapiens), P14416; DiscoveRx D2 beta-arrestin cells, luminescence, 90 min; 100% = 57 uM dopamine signal; potentiation, % (no concentration beside the values); hit rate 0.23% among 360,000; AID 624464, 2012; in the data active means potentiation above about 50%; inconclusive means mostly about 30% to 49%
#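 D2 cells co-treated with compound plus 50 nM dopamine (EC20) for 90 min at 37 deg C to detect potentiation. Beta-arrestin recruitment was read as enzyme-fragment luminescence after 1 h at ambient temperature. Full response was set by 57 uM dopamine.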
# D2 ag-2: HTS Assay for Allosteric Agonists of the Human D2 Dopamine Receptor: Primary Screen for Agonists. AID 485358, 2010. hit rate 0.53% among 340,000. HEK293 T-REx D2 cells, calcium flux agonist mode. activation, % at 2 µM. D(2) dopamine receptor (Homo sapiens), P14416;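 active means activation over 3 SD above normal in the single-dose calcium agonist read, cut at about 30% in these data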; further: 0% is about no effect
#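 Agonism is scored from calcium flux in a force-coupled, inducible HEK293 cell line expressing D2, read kinetically for 180 s after compound addition against dopamine controls.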
# D2 PAM-2: HTS Assay for Positive Allosteric Modulators of the Human D2 Dopamine Receptor: Primary Screen for Potentiators; HEK293 T-REx D2, calcium flux, EC20 dopamine potentiation; D(2) dopamine receptor (Homo sapiens), P14416; hit rate 0.34% among 340,000; potentiation, % at 10 µM; AID 485347, 2010;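 active means potentiation over 3 SD above the plate norm, cut at about 30% in these data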; further: 0% is about no effect
#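 Tetracycline-induced HEK293 T-REx cells force-coupled to calcium signalling expressed D2; compounds were pin-added after a 10 s baseline, read kinetically 180 s, then an EC20 dopamine challenge followed with a further 180 s calcium read.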
# * = called active by the depositor; ? = inconclusive; . = no result given. Only some compounds are listed: those with a hit (about 2.4% of all), similar ones and a draw of the others.
SMILES,D2 antagonist,D2 ag-1,D2 PAM-1,D2 ag-2,D2 PAM-2
O=C1/C(=C/C=C/c2ccco2)SC(=S)N1NS(=O)(=O)c1ccccc1,41.7*,-4.9,-12.7,0.7,10.0
CC(NC(=O)CCC(=O)NC(C)c1ccccc1)c1ccccc1 (centres undefined),-16.7,-2.0,-4.6,0.1,-2.5
CCn1cc(C(=O)NCc2ccc3c(c2)OCO3)c(=O)c2ccc(C)nc21,-20.7,.,.,0.3,6.0
COc1ccccc1-c1nnc(C2CCN(C(=O)c3cccc(C)c3)CC2)o1,.,.,.,-1.0,-2.1
Cc1cccc(NC(=O)CN(C)C(=O)c2ccc3ccccc3n2)c1C,30.1*,-8.5,-17.0,-0.7,5.4
O=C(COc1ccccc1)OCC(=O)c1ccc(S(=O)(=O)N2CCCCC2)cc1,30.9*,-9.2,-34.7,0.3,2.3
Cc1cccc(NC(=S)NC2CC3CCCC(C2)N3Cc2ccccc2)c1C (centres undefined),104.6*,-2.4,-21.3,0.0,-27.8
O=C(O)CCCCCCCCc1cn(Cc2ccc(C(=O)c3ccccc3)cc2)nn1,41.6*,0.8,3.4,-0.2,3.3
COC(=O)C1=CN(Cc2ccc(C)cc2)C=C(C(=O)OC)C1c1cc(OC)c(OC)c(OC)c1,-4.9,-2.6,-15.0,0.6,-2.7
COc1ccc(-n2c(Cc3cc(=O)[nH]c(=O)[nH]3)nnc2SCC(=O)Nc2cc(C(F)(F)F)ccc2Cl)cc1,40.8*,-3.3,-14.6,-0.5,-20.0
COc1ccc(NC(=O)CCc2nnc3n(CC(C)C)c(=O)c4ccccc4n23)cc1,.,.,.,0.4,14.7
Cc1ccc(-c2nnc(SCC(=O)N/N=C/c3c(C)nn(-c4ccccc4)c3C)n2-c2ccc(C)cc2)cc1,-3.2,-3.6,13.9,-1.0,-4.7
COCCn1c(C)cc(/C=C2/SC(=O)N(CC(=O)N3CCCC3)C2=O)c1C,34.4*,-3.0,0.2,1.7,-0.6
CCn1c(SC(C)C(=O)NCC2CCCO2)nc2ccccc21 (centres undefined),31.0*,-0.9,-16.3,-2.2,-4.5
CN(C)S(=O)(=O)n1cnc([C@H]2c3c(ncn3Cc3ccccc3)C[C@H]3COC(=O)[C@@H]32)c1,-0.6,-4.9,-2.7,0.0,10.4
CCc1nn(C(CC)C(=O)NCc2ccc(OC)c(OC)c2)c(=O)c2cc3oc(C)cc3n12 (centres undefined),.,.,.,1.6,-3.9
CCOC(=O)c1ccc(Nc2ccc(C(C)=O)cc2)cc1,.,3.2,4.5,.,.
Cc1occc1C(=O)Nc1c(F)cc(F)cc1Br,34.0*,3.5,-8.8,-0.1,-12.3
O=C(/C=C/c1ccco1)Nc1cc(Cl)ccc1C(=O)O,34.4*,-0.1,-17.9,-1.5,8.5
COc1ccc(CCC(C)NC2C3CC4CC(C3)CC2C4)cc1 (centres undefined),40.0*,-1.2,-15.4,0.8,-18.2
CCOC(=O)C(Cc1cc(C(C)=O)ccc1OC(C)C)C(=O)OCC,54.2*,0.3,-17.4,-2.7,-4.5
CCOCCc1nn2c(=O)cc(COC(=O)c3cccc(C)c3)nc2s1,.,.,.,0.5,7.0
CC(=O)c1ccc(NC(=O)c2c3c(nc4ccccc24)C(=O)N(C2CCCCC2)C3)cc1,.,.,.,0.3,5.5
O=C(Nc1cccc(Cl)c1)NC1CC2CCC(C1)N2Cc1cccs1 (centres undefined),73.4*,1.0,-3.7,0.3,-17.3
CC1CCCN(S(=O)(=O)c2cccc(C(=O)NCc3ccco3)c2)C1 (centres undefined),.,2.5,-5.5,.,.
SMILES,D2 antagonist,D2 ag-1,D2 PAM-1,D2 ag-2,D2 PAM-2
CSc1ccc(S(=O)(=O)NCC(=O)OCC(=O)NCCc2ccccc2)cc1[N+](=O)[O-],33.2*,2.4,3.0,-0.7,13.7
c1ccc(N2CCN(c3cnccn3)CC2)nc1,2.9,-2.4,-10.9,-0.8,12.6
COc1ccccc1N1CCN(Cc2ccc(C(=O)O)cc2)CC1,-2.3,-8.1,-17.4,1.0,-2.6
CCCCn1cnc2c(=S)nc(N)[nH]c21,5.5,2.8,-5.5,0.8,5.2
CN=C1CC(C)(C)CC(=O)/C1=C(/O)CCCN1C(=O)c2ccccc2C1=O,7.9,-3.1,-2.0,-0.3,-10.5
CCOC(=O)C1CCCN(Cc2ccc(OCc3ccccc3)cc2)C1 (centres undefined),86.1*,-1.0,-83.5,9.9,-38.0
CCN1C(=O)c2ccccc2Sc2ccc(C(=O)NCCC(C)C)cc21,43.8*,-3.5,-21.1,-0.2,-25.5
On1c(-c2ccccc2Cl)nc2ccccc21,8.3,-3.5,0.1,3.1,11.0
CC(=O)N1CCN(c2ccc(NCc3ccc(C)s3)cc2)CC1,50.0*,?,5.1,0.9,12.1
Cc1cc2nc(-c3ccc(NC(=O)C(C)C)cc3)oc2cc1C,31.7*,-2.1,7.1,0.3,1.2
COc1ccccc1NC(=O)C1CCN(S(=O)(=O)c2ccc3[nH]c4c(c3c2)CCCCC4)CC1,.,.,.,-0.2,-3.7
CN(Cc1ccccc1)C(=O)c1cc2c(s1)-c1ccc(Cl)cc1SC2,.,.,.,-0.3,3.9
COCCCNC(=O)CN1C(=O)COc2ccc(S(=O)(=O)N3CCOCC3)cc21,4.4,-5.7,-9.0,0.4,6.1
COCCN1CSC(=S)N(Cc2ccco2)C1,-6.7,-0.8,-9.0,0.4,-6.1
COc1cc(N)ccc1NC(=O)c1cccs1,11.4,8.7,78.8*,0.1,8.6
CCn1c(SCC(=O)Nc2ccc(C(=O)OC)cc2)nc2cccnc21,-1.1,-2.1,-10.8,-0.8,35.3*
O=C(/C=C/c1ccccc1Cl)NC1CCCCC1,-8.6,-0.4,-6.2,0.4,-5.1
Cc1cc(NC(=O)Cn2ccsc2=N)c([N+](=O)[O-])cc1C,21.7,-7.2,6.9,-0.5,-18.7
CCCn1c(SCC(=O)c2ccc3c(c2)OCCO3)n[nH]c1=O,-15.6,0.9,-19.1,2.7,-3.6
CC1Cc2nc(SCC(=O)OCc3ccccc3)n(C)c(=O)c2S1 (centres undefined),-5.0,-1.0,-10.6,-1.3,34.9*
COCCCNC(=O)c1cc2c(=O)n3cccc(C)c3nc2n(C(C)C)c1=N,34.5*,-1.6,22.1,1.1,6.1
COc1ccc(Br)cc1/C(C)=N/NC1=NCCN1,32.6*,-4.3,-43.6,0.8,-24.2
COc1ccc(CCNc2ccc(S(=O)(=O)N3CCN(C)CC3)cc2[N+](=O)[O-])cc1,64.7*,-2.2,-4.6,-1.2,2.8
O=C(c1ccccc1Cl)N1CCNCC1,-8.1,-2.2,-4.9,-1.0,-1.7
